Measurements reported in PubChem BioAssay (Tox21).
Records with an inconclusive call do not appear. The source made the active and inactive calls. Unless noted, the call rests on the fitted dose curve.

Assays:
[1] = Nuclear factor erythroid 2-related factor 2/antioxidant responsive element (Nrf2/ARE) small molecule agonists: qHTS cell viability counter screen in human keratinocytes (AID 1919968; active means well fitted curve in the direction sought with a large enough effect in the repeat runs; an effect the other way counts as inactive or inconclusive; further: nearly all actives have a fitted effect of over 55% in size; further: potency means the concentration at half of the fitted maximal effect)
Method in brief: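 Seed 1,500 KeratinoSens cells per well, then incubate 5 h at 37 C/5% CO2. Add compounds in DMSO and incubate 23 h. Add CellTiter-Fluor, wait 1 h and read fluorescence.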

[2] = Nuclear factor erythroid 2-related factor 2/antioxidant responsive element (Nrf2/ARE) small molecule agonists: luciferase reporter gene qHTS assay in human keratinocytes (AID 1919969); further: nearly all actives have a fitted effect of over 35% in size; further: potency means the concentration at half of the fitted maximal effect
[3] = target: Gonadotropin-releasing hormone receptor (Homo sapiens) (UniProt P30968); assay: Human gonadotropin-releasing hormone receptor (GnRHR) small molecule agonists, calcium flux assay in GnRHR-HEK293 cells (AID 1920063); further: nearly all actives have a fitted effect of over 35% in size
Method in brief: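 Cells: HEK293 stably expressing human GnRHR. Steps: overnight (18 h) culture, 1 h calcium dye loading at 37 C, compound addition, kinetic fluorescence read at 480/540 nm. Each compound tested at 15 concentrations in triplicate.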

[4] = target: KiSS-1 receptor (Homo sapiens) (UniProt Q969F8); assay: Human kisspeptin (KISS1R) small molecule agonists, calcium flux assay in KISS1R-HEK293 cells (AID 1920064; active means well fitted curve in the direction sought with a large enough effect in the repeat runs; an effect the other way counts as inactive or inconclusive)
Method in brief: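 Cells plated and incubated 18 h; dye added, 1 h at 37 C; compounds in DMSO pinned in; signal read at 480/540 nm every second for 3 min. Each compound tested at 15 concentrations in triplicate.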

[5] = p53 small molecule agonists, cell-based qHTS assay with human liver microsomes (AID 1963577)
Method in brief: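 Cells carrying a p53-responsive bla reporter were rested 5 h (37 C, 5% CO2) before compound transfer. Human liver microsomes plus NADPH, 0.5 mg/mL final apiece, supplied metabolism during the 16 h 37 C exposure.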

[6] = p53 small molecule agonists, cell-based qHTS assay with rat liver microsomes (AID 1963578)
Method in brief: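 Fluorescence from a beta-lactamase reporter under a p53 response element was measured after cells had been incubated 16 h at 37 C with test compound and rat liver microsomes plus NADPH (0.5 mg/mL final each).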

[7] = p53 small molecule agonists, cell-based qHTS assay with human liver microsomes: qHTS cell viability counter screen (AID 1963579); further: nearly all actives have a fitted effect of over 45% in size
Method in brief: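 Seed p53RE-bla cells at 4,000 per well; incubate 5 h at 37 C; add compound, human liver microsomes and NADPH; incubate 16 h at 37 C; add CellTiter-Glo; after 30 min at room temperature, read luminescence.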

[8] = p53 small molecule agonists, cell-based qHTS assay: qHTS cell viability counter screen (AID 1963581); further: nearly all actives have a fitted effect of over 45% in size
Method in brief: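 Cells: HCT-116 with p53 response element-driven beta-lactamase. Treatment: 16 h, 37 C, compounds in DMSO. Read: CellTiter-Glo luminescence after 30 min RT.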

[9] = p53 small molecule agonists, cell-based qHTS assay (AID 1963582; active means well fitted activation curve with a large enough effect in the signal ratio in the repeat runs, not every such curve was filed as active; the % refers to the signal ratio)
Method in brief: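 Quantitative HTS in p53RE-bla cells: after a 5 h settling period, compounds delivered in DMSO were left on cells for 16 h at 37 C, and reporter induction was measured as fluorescence following 2 h substrate loading.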

[10] = target: 5-hydroxytryptamine receptor 2A (Homo sapiens) (UniProt P28223); assay: 5-hydroxytryptamine receptor 2A (HTR2A) small molecule antagonists, cell-based qHTS assay (AID 1963586); further: nearly all actives have a fitted effect of over 45% in size; further: potency means the concentration at half of the fitted maximal effect
Method in brief: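 Antagonist-mode intracellular calcium assay: DOI (4 nM) added after 5 min compound pre-incubation at room temperature to dye-loaded HTR2A-CHO cells. Fluorescence followed for 3 min, sampled every second.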

[11] = target: 5-hydroxytryptamine receptor 2A (Homo sapiens) (UniProt P28223); assay: 5-hydroxytryptamine receptor 2A (HTR2A) small molecule agonists, cell-based qHTS assay (AID 1963587); further: nearly all actives have a fitted effect of over 30% in size
Method in brief: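 Kinetic calcium-flux fluorescence (2 min, 1 sec intervals) after compound addition in agonist mode. HTR2A-CHO cells were cultured 18 h, then dye-loaded 1 h at 37 C.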

[12] = target: Muscarinic acetylcholine receptor M1 (Homo sapiens) (UniProt P11229); assay: Cholinergic receptor muscarinic 1 (CHRM1) small molecule antagonists, cell-based qHTS assay (AID 1963588); further: nearly all actives have a fitted effect of over 40% in size; further: potency means the concentration at half of the fitted maximal effect
Method in brief: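 CHRM1-CHO calcium-flux assay, antagonist mode. Cells were seeded 18 h, dye-loaded 1 h at 37 C and given compound for 5 min at RT, then acetylcholine was added at 50nM. FDSS fluorescence was read 3 min; 15 concentrations, three runs.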

[13] = target: Muscarinic acetylcholine receptor M1 (Homo sapiens) (UniProt P11229); assay: Cholinergic receptor muscarinic 1 (CHRM1) small molecule agonists, cell-based qHTS assay (AID 1963589); further: nearly all actives have a fitted effect of over 35% in size
Method in brief: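 Agonist-mode qHTS in CHO cells stably carrying human muscarinic M1. Intracellular calcium is tracked by fluorescence every second after compound transfer; each compound runs at 15 concentrations in three independent runs.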

[14] = cAMP Responsive Elements (CRE) small molecule agonists, cell-based qHTS assay (AID 1963590)
Method in brief: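 Agonist mode qHTS in CRE-bla HEK 293T cells: compounds dosed from DMSO for 3 h at 37 C/5% CO2, followed by LiveBLAzer B/G FRET substrate for 2 h at room temperature.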

[15] = cAMP Responsive Elements (CRE) small molecule antagonists, cell-based qHTS assay (AID 1963591; active means well fitted inhibition curve with a large enough effect in the signal ratio in the repeat runs, not every such curve was filed as active; the % refers to the signal ratio)
Method in brief: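 Antagonist mode: test compounds are co-incubated with the adenylyl cyclase activator NKH477 (0.25 uM final) on CRE-bla HEK293T cells for 3 h at 37 °C, followed by LiveBLAzer substrate loading.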

[16] = target: Beta-2 adrenergic receptor (Homo sapiens) (UniProt P07550); assay: Adrenergic beta2 receptor (ADRB2) small molecule agonists, cell-based qHTS assay (AID 1963593);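 further: CHO cells stably overexpressing human ADRB2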
Method in brief: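 CHO cells stably over-expressing ADRB2 were plated overnight at 37C, then dosed with compounds plus a stimulation mix containing 100uM IBMX and 25uM Ro-20-1724 for 0.5hr at room temperature. cAMP was measured by HTRF competition, 1hr.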

[17] = p53 small molecule agonists, cell-based qHTS assay with rat liver microsomes: qHTS cell viability counter screen (AID 1963580); further: nearly all actives have a fitted effect of over 45% in size
Method in brief: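 HCT-116 p53RE-bla, 4,000 cells/well, 5 h pre-incubation; cpd + rat liver microsomes 0.5 mg/mL + NADPH 0.5 mg/mL (final); 16 h, 37 C; CellTiter-Glo, 30 min RT; luminescence.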

[18] = target: D(2) dopamine receptor (Homo sapiens) (UniProt P14416); assay: Dopamine D2 receptor (DRD2) small molecule agonists, cell-based qHTS assay (AID 1963594); further: nearly all actives have a fitted effect of over 35% in size
Method in brief: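 cAMP accumulation in DRD2-HEK293 cells measured by HTRF after 1 h detection; compounds added 10 min before NKH477 (200nM […]) forskolin-analogue stimulation, 30 min at room temperature, with Ro20-1724 present at 0.1 mM final.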

[19] = target: Beta-2 adrenergic receptor (Homo sapiens) (UniProt P07550); assay: Adrenergic beta2 receptor (ADRB2) small molecule antagonists, cell-based qHTS assay (AID 1963592); further: series mostly up to about 92 µM; nearly all actives have a fitted effect of over 50% in size
Method in brief: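 Cells (CHO, stable ADRB2 overexpression) incubated 18-20hr at 37C; compounds added from DMSO; agonist mix (1nM isoproterenol, 100uM IBMX, 25uM Ro-20-1724) added; 0.5hr RT; d2-cAMP and anti-cAMP-cryptate added; 1hr RT; 665/615 nm read.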

[20] = target: D(2) dopamine receptor (Homo sapiens) (UniProt P14416); assay: Dopamine D2 receptor (DRD2) small molecule antagonists, cell-based qHTS assay (AID 1963595; active means well fitted inhibition curve with a large enough effect in the signal ratio in the repeat runs, with a control signal flat; the % refers to the signal ratio)
Method in brief: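 HTRF cAMP read-out at 665 and 620 nm emission (340 nm excitation). Antagonist mode: compounds were tested against 12 nM quinpirole in DRD2-HEK293 cells, with 200 nM NKH477 raising cAMP and 0.1 mM Ro20-1724 blocking its breakdown.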

Measured: Potency

Chain of 5-hydroxytryptamine receptor 2A (Homo sapiens) (P28223 whole entry, looked up): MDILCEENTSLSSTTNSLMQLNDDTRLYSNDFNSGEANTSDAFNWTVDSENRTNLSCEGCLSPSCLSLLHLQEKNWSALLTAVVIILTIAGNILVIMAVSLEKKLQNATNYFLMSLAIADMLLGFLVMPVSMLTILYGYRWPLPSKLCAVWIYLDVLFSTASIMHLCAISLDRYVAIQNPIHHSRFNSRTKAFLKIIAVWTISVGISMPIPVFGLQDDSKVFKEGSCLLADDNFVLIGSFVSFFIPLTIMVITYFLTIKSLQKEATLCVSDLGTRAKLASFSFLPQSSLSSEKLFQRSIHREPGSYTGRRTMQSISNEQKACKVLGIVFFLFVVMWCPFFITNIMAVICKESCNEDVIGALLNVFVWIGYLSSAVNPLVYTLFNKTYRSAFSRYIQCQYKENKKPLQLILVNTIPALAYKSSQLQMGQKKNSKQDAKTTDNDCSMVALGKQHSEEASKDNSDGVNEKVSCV
Chain of KiSS-1 receptor (Homo sapiens) (Q969F8 whole entry, looked up): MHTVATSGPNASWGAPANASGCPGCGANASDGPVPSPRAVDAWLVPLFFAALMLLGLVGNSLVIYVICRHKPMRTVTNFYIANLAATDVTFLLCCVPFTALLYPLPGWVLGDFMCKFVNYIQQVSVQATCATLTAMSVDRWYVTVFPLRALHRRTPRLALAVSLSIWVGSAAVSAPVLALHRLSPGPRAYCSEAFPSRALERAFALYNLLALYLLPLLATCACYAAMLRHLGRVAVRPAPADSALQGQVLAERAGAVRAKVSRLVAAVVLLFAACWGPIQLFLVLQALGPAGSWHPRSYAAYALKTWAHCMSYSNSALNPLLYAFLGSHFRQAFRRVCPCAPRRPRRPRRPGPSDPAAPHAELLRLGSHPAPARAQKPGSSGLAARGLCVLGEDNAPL
Chain of Gonadotropin-releasing hormone receptor (Homo sapiens) (P30968 whole entry, looked up): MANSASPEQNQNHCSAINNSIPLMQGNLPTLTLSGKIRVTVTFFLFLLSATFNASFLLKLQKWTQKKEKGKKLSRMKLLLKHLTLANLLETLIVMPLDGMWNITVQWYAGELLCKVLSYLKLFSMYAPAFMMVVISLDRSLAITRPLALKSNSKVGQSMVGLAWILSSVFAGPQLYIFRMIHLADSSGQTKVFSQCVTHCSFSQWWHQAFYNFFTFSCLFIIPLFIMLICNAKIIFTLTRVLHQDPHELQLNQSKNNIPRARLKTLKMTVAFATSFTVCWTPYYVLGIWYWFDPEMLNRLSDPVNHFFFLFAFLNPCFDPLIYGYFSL
Chain of D(2) dopamine receptor (Homo sapiens) (P14416 whole entry, looked up): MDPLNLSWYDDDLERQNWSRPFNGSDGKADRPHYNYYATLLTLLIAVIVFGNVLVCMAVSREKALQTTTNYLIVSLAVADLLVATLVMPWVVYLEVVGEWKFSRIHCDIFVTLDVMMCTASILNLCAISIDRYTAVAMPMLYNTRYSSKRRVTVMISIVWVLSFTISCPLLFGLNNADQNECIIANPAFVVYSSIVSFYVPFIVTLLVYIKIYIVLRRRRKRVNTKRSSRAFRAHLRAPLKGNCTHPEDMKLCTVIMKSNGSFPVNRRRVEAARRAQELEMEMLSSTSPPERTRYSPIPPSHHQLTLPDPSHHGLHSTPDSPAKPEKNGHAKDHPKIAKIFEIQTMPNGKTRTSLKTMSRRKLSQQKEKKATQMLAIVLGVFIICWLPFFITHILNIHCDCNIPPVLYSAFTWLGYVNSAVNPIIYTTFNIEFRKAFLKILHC
Chain of Muscarinic acetylcholine receptor M1 (Homo sapiens) (P11229 whole entry, looked up): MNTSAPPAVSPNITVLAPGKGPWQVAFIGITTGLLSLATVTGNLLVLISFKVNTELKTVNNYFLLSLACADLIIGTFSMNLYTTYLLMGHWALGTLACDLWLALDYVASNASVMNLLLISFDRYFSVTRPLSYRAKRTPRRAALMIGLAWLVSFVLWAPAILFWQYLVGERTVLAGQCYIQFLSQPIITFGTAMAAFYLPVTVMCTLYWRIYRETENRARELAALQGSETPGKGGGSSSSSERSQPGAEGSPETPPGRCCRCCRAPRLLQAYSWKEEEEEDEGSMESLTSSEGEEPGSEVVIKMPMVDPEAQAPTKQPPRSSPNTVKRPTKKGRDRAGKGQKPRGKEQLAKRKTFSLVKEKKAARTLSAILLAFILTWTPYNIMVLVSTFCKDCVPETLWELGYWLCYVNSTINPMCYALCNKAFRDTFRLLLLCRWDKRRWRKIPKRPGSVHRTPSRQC
Chain of Beta-2 adrenergic receptor (Homo sapiens) (P07550 whole entry, looked up): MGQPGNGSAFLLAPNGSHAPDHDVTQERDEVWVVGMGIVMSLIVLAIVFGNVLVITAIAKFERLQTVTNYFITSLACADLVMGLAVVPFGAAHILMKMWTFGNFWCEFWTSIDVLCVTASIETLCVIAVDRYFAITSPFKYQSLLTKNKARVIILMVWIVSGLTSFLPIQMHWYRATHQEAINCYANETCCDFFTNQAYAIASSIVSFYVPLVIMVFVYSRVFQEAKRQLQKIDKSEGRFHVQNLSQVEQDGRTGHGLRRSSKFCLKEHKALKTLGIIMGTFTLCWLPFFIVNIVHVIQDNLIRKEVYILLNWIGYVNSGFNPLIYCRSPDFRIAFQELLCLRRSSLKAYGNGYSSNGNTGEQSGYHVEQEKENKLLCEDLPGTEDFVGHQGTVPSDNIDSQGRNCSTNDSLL

CN(C)C/C=C(/c1ccc(Br)cc1)c1cccnc1
inactive: [1] | [2] | [3] | [4] | [5] | [6] | [7] | [8] | [9] | [10] | [11] | [12] | [13] | [14] | [15] | [16]

CO[C@H]1C=CO[C@@]2(C)Oc3c(C)c(O)c4c(O)c(cc(O)c4c3C2=O)NC(=O)/C(C)=C\C=C/[C@H](C)[C@H](O)[C@@H](C)[C@@H](O)[C@@H](C)[C@H](OC(C)=O)[C@@H]1C
active: [1] 54.9 µM | [2] 27.5 µM
inactive: [3] | [4] | [5] | [6] | [7] | [17] | [8] | [10] | [11] | [13] | [15] | [18]

O=C1OC(=O)C2C3C=CC(C3)C12 (stereo unspecified)
inactive: [1] | [2] | [3] | [4] | [5] | [6] | [7] | [17] | [9] | [10] | [11] | [12] | [13] | [14] | [15] | [19] | [16] | [20]

COc1ccc(CCC(=O)c2c(O)cc(O[C@@H]3O[C@H](CO)[C@@H](O)[C@H](O)[C@H]3O[C@@H]3O[C@@H](C)[C@H](O)[C@@H](O)[C@H]3O)cc2O)cc1O
inactive: [1] | [2] | [3] | [4] | [5] | [6] | [17] | [9] | [10] | [11] | [12] | [13] | [14] | [15] | [19] | [18] | [20]

CCCCCCC
inactive: [1] | [2] | [3] | [4] | [5] | [6] | [17] | [9] | [10] | [11] | [13] | [14] | [15] | [19] | [16] | [18] | [20]

O=C1c2ccccc2C(=O)c2cc(O)ccc21
inactive: [1] | [2] | [3] | [4] | [5] | [6] | [17] | [8] | [9] | [11] | [12] | [13] | [15] | [19] | [16] | [18] | [20]

Oc1ccc(Cl)c2cccnc12
inactive: [3] | [4] | [5] | [6] | [7] | [8] | [10] | [11] | [12] | [13] | [14] | [19] | [16] | [18] | [20]
active: [1] 0.531 µM | [2] 0.668 µM

CCOC(=O)N1CCC(Nc2ccc(Cl)cc2N)CC1
inactive: [1] | [2] | [3] | [4] | [5] | [6] | [7] | [8] | [9] | [10] | [12] | [13] | [19] | [18] | [20]

COCCCCCCCCOCCC[Si](C)(O[Si](C)(C)C)O[Si](C)(C)C
active: [1] 61.1 µM
inactive: [2] | [3] | [4] | [5] | [6] | [7] | [8] | [10] | [11] | [13] | [19] | [16] | [18] | [20]

CC(C)(C)c1cc(CCC(=O)OCCSCCOC(=O)CCc2cc(C(C)(C)C)c(O)c(C(C)(C)C)c2)cc(C(C)(C)C)c1O
inactive: [1] | [2] | [3] | [4] | [5] | [6] | [17] | [8] | [9] | [10] | [11] | [12] | [13] | [14] | [19] | [18] | [20]

CN(C)CCN(Cc1ccc(Cl)cc1)c1ccccn1
active: [10] 8.18 µM | [12] 7.29 µM
inactive: [1] | [2] | [3] | [4] | [5] | [6] | [17] | [8] | [9] | [11] | [13] | [14] | [19] | [18] | [20]

Fc1ccc([C@@H]2CCNC[C@H]2COc2ccc3c(c2)OCO3)cc1
inactive: [1] | [2] | [3] | [4] | [5] | [6] | [7] | [17] | [8] | [14] | [15] | [19] | [20]

CCc1nnc(NS(=O)(=O)c2ccc(N)cc2)s1
inactive: [1] | [2] | [3] | [4] | [5] | [6] | [17] | [8] | [9] | [10] | [11] | [12] | [14] | [15] | [19] | [16] | [18] | [20]

NS(=O)(=O)Cc1noc2ccccc12
inactive: [1] | [2] | [3] | [4] | [5] | [6] | [7] | [17] | [8] | [11] | [12] | [13] | [14] | [15] | [19] | [16] | [20]

O=C(O)CCN(C1(C(=O)NO)CCCC1)S(=O)(=O)c1ccc(Oc2ccc(F)cc2)cc1
inactive: [1] | [2] | [3] | [4] | [5] | [6] | [7] | [8] | [9] | [10] | [11] | [12] | [13] | [14] | [19] | [16] | [18] | [20]
